# In PubChem BioAssay (Tox21):
# Where “and” joins values, the source holds several entries; their conditions need not be identical. Identical values can stand only once. Records with an inconclusive call do not appear. Entries that show only a call come without a potency. A structure can be active in one record and inactive in another. Calls of active or inactive are those of the source. Unless noted, calls follow the shape of the dose curve; as a rule, active = well fitted curve in the direction sought with a large enough effect in the repeat runs; inconclusive = weak or mixed curves; inactive = no such curve, though single readings can be large; an effect the other way counts as inactive or inconclusive.
# Assays:
# [1] = qHTS assay to test for compound auto fluorescence at 535 nm (green) in HEK293 cells (AID 720680)
# [2] = qHTS assay to test for compound auto fluorescence at 460 nm (blue) in HEK293 cell free culture (AID 720681)
# Outline: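 Compounds were added to cell-free DMEM with 10% FBS and fluorescence read directly. The blue channel used 405 nm excitation and 460 nm emission, with triamterene as the reference fluorophore.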
# [3] = qHTS assay to test for compound auto fluorescence at 535 nm (green) in HEK293 cell free culture (AID 720682)
# Outline: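 Compounds were pin-transferred into cell-free DMEM with 10% FBS, and green fluorescence was read at excitation 485 nm and emission 535 nm. Intensities were expressed as fluorescein-equivalent values.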
# [4] = qHTS assay to test for compound auto fluorescence at 590 nm (red) in HEK293 cell free culture (AID 720683)
# Outline: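 Cell-free wells of DMEM with 10% FBS received compound, and intrinsic fluorescence was read at excitation/emission 540/590 nm. Values expressed as equivalence to Rose Bengal sodium.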
# [5] = qHTS assay to test for compound auto fluorescence at 590 nm (red) in HepG2 cell free culture (AID 720684)
# Outline: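 Compounds are added to culture medium (MEM, 10% FBS) lacking cells, then fluorescence is read at excitation 540 nm, emission 590 nm, with Rose Bengal sodium as the equivalency standard.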
# [6] = qHTS assay to test for compound auto fluorescence at 460 nm (blue) in HepG2 cell free culture (AID 720685)
# Outline: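 Compound (23 nL) or DMSO pinned into cell-free MEM with 10% FBS; blue fluorescence read at 405/460 nm excitation/emission, expressed as auto-fluorescence equivalency to triamterene.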
# [7] = qHTS assay to test for compound auto fluorescence at 535 nm (green) in HepG2 cell free culture (AID 720686)
# [8] = qHTS assay to test for compound auto fluorescence at 460 nm (blue) in HepG2 cells (AID 720687)
# Outline: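 HepG2 cells in MEM with 10% FBS, attached overnight at 37 C, were exposed to compound or DMSO for 1 hr at 37 C, 5% CO2. Blue fluorescence was read at 405/460 nm, with triamterene as reference fluorophore.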
# [9] = qHTS assay for identifying genotoxic compounds that show differential cytotoxicity against isogenic chicken DT40 cell lines with known DNA damage response pathways - wild type cell line (AID 743012); also: nearly all actives have a fitted effect of over 60% in size; also: potency is read from the fitted curve at half-maximal effect
# Outline: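 Parental DNA repair-proficient DT40 cells, 300 per well, were pre-incubated ~0.5 h at 37 C/5% CO2, pin-dosed with compounds in DMSO, then incubated 40 h. Viability was read as CellTiter-Glo luminescence after 30 min at room temperature.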
# [10] = qHTS assay for identifying genotoxic compounds that show differential cytotoxicity against isogenic chicken DT40 cell lines with known DNA damage response pathways - Rev3 mutant cell line (AID 743014); also: nearly all actives have a fitted effect of over 55% in size; also: potency is read from the fitted curve at half-maximal effect
# [11] = qHTS assay to identify small molecule antagonists of the androgen receptor (AR) signaling pathway - cell viability counter screen (AID 743033; also: nearly all actives have a fitted effect of over 45% in size; also: potency is read from the fitted curve at half-maximal effect)
# [12] = molecular target: Androgen receptor (Homo sapiens) (UniProt P10275); experiment: qHTS assay to identify small molecule antagonists of the androgen receptor (AR) signaling pathway (AID 743035; active = well fitted inhibition curve with a large enough effect in the signal ratio in the repeat runs, not every such curve was filed as active; the % refers to the signal ratio; also: potency is read from the fitted curve at half-maximal effect)
# Outline: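 HEK293 cells stably carrying a UAS-driven beta-lactamase reporter (AR-UAS-bla GripTite) were plated for 4 h at 37C, then given compound and the agonist R1881 and incubated 16 h. Reporter activity was read by LiveBLAzer B/G FRET fluorescence after 2 h at room temperature.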
# [13] = molecular target: Androgen receptor (Homo sapiens) (UniProt P10275); experiment: qHTS assay to identify small molecule agonists of the androgen receptor (AR) signaling pathway using the MDA cell line (AID 743040; also: nearly all actives have a fitted effect of over 20% in size)
# Outline: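 Human breast carcinoma MDA-kb2 reporter cells (MMTV-luc, AR/GR elements) were treated for 16 h at 37C in 0% CO2 following a 5 h settling period. Signal was quantified by ONE-Glo luminescence.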
# [14] = qHTS assay to identify small molecule antagonists of the androgen receptor (AR) signaling pathway using the MDA cell line - cell viability counter screen (AID 743041; also: nearly all actives have a fitted effect of over 45% in size; also: potency is read from the fitted curve at half-maximal effect)
# Outline: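 Same-well cytotoxicity was assessed by CellTiter-Fluor in MDA-kb2 AR-luc cells after 16 h of compound treatment under R1881 agonism.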
# [15] = molecular target: Androgen receptor (Homo sapiens) (UniProt P10275); experiment: qHTS assay to identify small molecule antagonists of the androgen receptor (AR) signaling pathway using the MDA cell line (AID 743042; also: nearly all actives have a fitted effect of over 55% in size; also: potency is read from the fitted curve at half-maximal effect)
# Outline: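 MDA-kb2 breast carcinoma cells carrying MMTV-luciferase (AR/GR responsive) were co-treated with compounds and the agonist R1881 for 16 h at 37C. Inhibition read as ONE-Glo luminescence; CellTiter-Fluor fluorescence measured in parallel for cytotoxicity.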
# [16] = molecular target: Glucocorticoid receptor (Homo sapiens) (UniProt P04150); experiment: qHTS assay to identify small molecule agonists of the glucocorticoid receptor (GR) signaling pathway (AID 720691; active = well fitted activation curve with a large enough effect in the signal ratio in the repeat runs, not every such curve was filed as active; the % refers to the signal ratio)
# Outline: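 GR-bla HeLa cells (beta-lactamase reporter under glucocorticoid response element) were plated 4 h at 37 C/5% CO2, given compounds in DMSO, and incubated 18 h at 37 C. LiveBLAzer B/G FRET substrate was added for 2 h at room temperature, then fluorescence intensity read.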
# [17] = qHTS assay to identify small molecule antagonists of the glucocorticoid receptor (GR) signaling pathway - cell viability counter screen (AID 720693); also: nearly all actives have a fitted effect of over 55% in size; also: potency is read from the fitted curve at half-maximal effect
# [18] = qHTS assay for identifying genotoxic compounds that show differential cytotoxicity against isogenic chicken DT40 cell lines with known DNA damage response pathways - Rad54/Ku70 mutant cell line (AID 743015); also: nearly all actives have a fitted effect of over 60% in size; also: potency is read from the fitted curve at half-maximal effect
# [19] = molecular target: Glucocorticoid receptor (Homo sapiens) (UniProt P04150); experiment: qHTS assay to identify small molecule antagonists of the glucocorticoid receptor (GR) signaling pathway (AID 720692; active = well fitted inhibition curve with a large enough effect in the signal ratio in the repeat runs, not every such curve was filed as active; the % refers to the signal ratio)
# Outline: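 GR-bla HeLa cells (beta-lactamase reporter under glucocorticoid response element) were pre-plated 4 h at 37 C, treated with compounds plus 5 nM dexamethasone (final) for 18 h, then read by LiveBLAzer B/G FRET fluorescence after 2 h.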
# [20] = molecular target: Androgen receptor (Homo sapiens) (UniProt P10275); experiment: qHTS assay to identify small molecule agonists of the androgen receptor (AR) signaling pathway (AID 743036; active = well fitted activation curve with a large enough effect in the signal ratio in the repeat runs, with a control signal flat, not every such curve was filed as active; the % refers to the signal ratio)
# Outline: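 Activation was read as beta-lactamase FRET signal from LiveBLAzer B/G substrate, added for 2 h at room temperature. Before that, GeneBLAzer AR-UAS-bla GripTite (HEK293) cells had 16 h compound exposure at 37C.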
# Sequence of Androgen receptor (Homo sapiens) (P10275 whole entry, looked up): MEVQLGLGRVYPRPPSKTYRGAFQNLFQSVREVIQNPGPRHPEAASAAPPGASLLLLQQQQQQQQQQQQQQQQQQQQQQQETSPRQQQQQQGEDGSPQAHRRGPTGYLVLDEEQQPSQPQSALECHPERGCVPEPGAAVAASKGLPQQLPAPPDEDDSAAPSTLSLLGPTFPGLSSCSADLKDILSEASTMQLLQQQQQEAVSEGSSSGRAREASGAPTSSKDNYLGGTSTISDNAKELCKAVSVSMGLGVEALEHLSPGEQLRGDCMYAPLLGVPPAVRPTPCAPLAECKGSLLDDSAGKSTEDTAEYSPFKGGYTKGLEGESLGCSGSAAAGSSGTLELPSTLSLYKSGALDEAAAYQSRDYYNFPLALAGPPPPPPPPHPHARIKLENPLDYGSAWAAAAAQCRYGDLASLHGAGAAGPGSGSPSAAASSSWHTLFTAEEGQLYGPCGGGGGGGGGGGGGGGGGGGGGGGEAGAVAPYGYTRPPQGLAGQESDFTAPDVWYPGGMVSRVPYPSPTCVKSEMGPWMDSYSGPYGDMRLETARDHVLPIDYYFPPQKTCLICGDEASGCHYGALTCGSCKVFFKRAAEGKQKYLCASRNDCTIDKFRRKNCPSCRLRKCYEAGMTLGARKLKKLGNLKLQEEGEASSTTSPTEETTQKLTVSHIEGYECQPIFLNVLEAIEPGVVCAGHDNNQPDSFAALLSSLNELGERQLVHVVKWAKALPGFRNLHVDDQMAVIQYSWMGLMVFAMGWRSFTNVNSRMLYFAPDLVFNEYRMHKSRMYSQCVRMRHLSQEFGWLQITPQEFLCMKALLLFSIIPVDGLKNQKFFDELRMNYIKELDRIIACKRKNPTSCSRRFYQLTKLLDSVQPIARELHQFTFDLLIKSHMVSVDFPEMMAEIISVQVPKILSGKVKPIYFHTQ
# Sequence of Glucocorticoid receptor (Homo sapiens) (P04150 whole entry, looked up): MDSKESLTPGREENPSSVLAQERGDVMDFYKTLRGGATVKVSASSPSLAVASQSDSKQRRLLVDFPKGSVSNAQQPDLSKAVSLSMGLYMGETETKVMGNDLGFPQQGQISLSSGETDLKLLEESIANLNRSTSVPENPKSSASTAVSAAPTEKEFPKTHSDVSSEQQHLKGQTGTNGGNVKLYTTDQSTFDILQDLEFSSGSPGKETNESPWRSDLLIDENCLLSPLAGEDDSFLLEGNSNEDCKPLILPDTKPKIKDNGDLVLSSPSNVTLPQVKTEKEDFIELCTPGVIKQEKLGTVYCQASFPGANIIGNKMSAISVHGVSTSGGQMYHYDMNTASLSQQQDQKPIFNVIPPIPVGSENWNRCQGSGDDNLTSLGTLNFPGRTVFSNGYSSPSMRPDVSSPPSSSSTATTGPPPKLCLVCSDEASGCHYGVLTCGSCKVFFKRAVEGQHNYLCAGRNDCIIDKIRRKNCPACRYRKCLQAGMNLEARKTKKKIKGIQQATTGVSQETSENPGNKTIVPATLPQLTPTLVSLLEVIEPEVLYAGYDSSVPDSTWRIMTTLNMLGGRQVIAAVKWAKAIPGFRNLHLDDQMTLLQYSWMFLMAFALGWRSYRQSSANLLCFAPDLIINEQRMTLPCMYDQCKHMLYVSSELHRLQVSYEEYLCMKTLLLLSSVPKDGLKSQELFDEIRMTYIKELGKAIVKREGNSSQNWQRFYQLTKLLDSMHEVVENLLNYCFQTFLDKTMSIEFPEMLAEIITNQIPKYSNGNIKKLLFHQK
Structure (SMILES),Potency [1],outcome [2],Potency [3],Potency [4],Potency [5],outcome [6],Potency [7],outcome [8],Potency [9],Potency [10],Potency [11],Potency [12],Potency [13],Potency [14],Potency [15],Potency [16],Potency [17],Potency [18],Potency [19],outcome [20]
O=C(Nc1ccc(Cl)cc1)Nc1ccc(Cl)c(Cl)c1,inactive,inactive,inactive,inactive,inactive,inactive,inactive,inactive,3.35 µM (active) and 6.08 µM (active) and 2.73 µM (active),2.66 µM (active) and 4.31 µM (active) and 2.17 µM (active),3.38 µM (active) and 1.94 µM (active) and 3.89 µM (active),6.01 µM (active) and 4.36 µM (active),inactive,24.3 µM (active),43.1 µM (active) and 13.7 µM (active),,,,,
O=C(Nc1ccc([N+](=O)[O-])cc1Cl)c1cc(Cl)ccc1O,inactive,inactive,inactive,inactive,inactive,inactive,inactive,inactive,422 nM (active) and 770 nM (active),,1.51 µM (active) and 436 nM (active),,,,,inactive,0.275 µM (active),473 nM (active) and 611 nM (active),,
CCC(C)OC(=O)c1ccc(O)cc1 (centres undefined),inactive,inactive,inactive,inactive,inactive,inactive,inactive,inactive,,inactive,inactive,,,inactive,,inactive,,,inactive,
CC(C)=CCCC(C)CCO (centres undefined),inactive,inactive,inactive,inactive,inactive,inactive,inactive,inactive,61.1 µM (active),inactive and 30.6 µM (active),inactive,,,inactive,,,inactive,inactive and 27.3 µM (active),,
CN(C)CCC=C1c2ccccc2CCc2ccccc21,inactive,inactive,inactive,inactive,inactive,inactive,inactive,inactive,9.44 µM (active) and 54.5 µM (active),13.3 µM (active) and 30.6 µM (active),inactive,,,,,inactive,inactive,13.3 µM (active) and 54.5 µM (active),,
O=C(COc1ccc(Cl)cc1)N1CCN(Cc2ccc3c(c2)OCO3)CC1,inactive,inactive,inactive,inactive,inactive,inactive,inactive,,29.8 µM (active),16.8 µM (active) and 54.5 µM (active),inactive,,,inactive,,,,48.6 µM (active),,
O=C(/C=C/C=C/c1ccc2c(c1)OCO2)N1CCCCC1,inactive,inactive,inactive,inactive,inactive,inactive,inactive,,,61.3 µM (active),inactive,,,inactive,,,inactive,,,
NNc1ccc(C(=O)O)cc1,inactive,inactive,inactive,inactive,inactive,inactive,inactive,,inactive,inactive,inactive,,,inactive,,,,,,
C=CC(C)(CCC=C(C)C)OC(C)=O (centres undefined),inactive,inactive,inactive,inactive,inactive,inactive,inactive,,inactive,inactive and 54.5 µM (active),inactive,,,inactive,,inactive,,,inactive,
Brc1cc(Oc2cc(Br)c(Br)c(Br)c2Br)c(Br)c(Br)c1Br,inactive,inactive,inactive,inactive,inactive,inactive,inactive,,inactive,inactive,inactive,,,inactive,,inactive,,inactive,inactive,
NC=O,inactive,inactive,inactive,inactive,inactive,inactive,inactive,,inactive,inactive,inactive,,,inactive,,,inactive,inactive,,
CC1=CC2C3CC(C=C3C)C2C1 (centres undefined),inactive,inactive,inactive,inactive,inactive,inactive,inactive,,,inactive and 54.5 µM (active),inactive,,,inactive,,inactive,inactive,,inactive,
CC(C)OB(OC(C)C)OC(C)C,inactive,inactive,inactive,inactive,inactive,inactive,inactive,,inactive,inactive,inactive,,,inactive,,inactive,,inactive,inactive,
CC1=CCC(C(C)(C)O)CC1 (centres undefined),inactive,inactive,inactive,inactive,inactive,inactive,inactive,,inactive,,inactive,inactive,inactive,inactive,inactive,,,inactive,,inactive
CCCCc1oc2ccccc2c1C(=O)c1cc(I)c(OCCN(CC)CC)c(I)c1,inactive,inactive,inactive,inactive,inactive,inactive,inactive,,,,inactive and 34.9 µM (active),,,inactive,,,,,,
